Reference: PubChem BioAssay (Tox21)
Several values for one entry are separate records, joined by “and”; a condition that tells them apart may be missing. Identical values can stand only once. Records with an inconclusive call do not appear. Where a call stands in place of a potency, no number is given. More than one record can exist for a structure, and the calls need not agree. Activity calls are given as the source filed them. Unless noted, calls come from the whole dose curve.

What was measured:
[1] = Nuclear factor erythroid 2-related factor 2/antioxidant responsive element (Nrf2/ARE) small molecule agonists: qHTS cell viability counter screen in human keratinocytes (AID 1919968; active = well fitted curve in the direction sought with a large enough effect in the repeat runs; an effect the other way counts as inactive or inconclusive; note: nearly all actives have a fitted effect of over 55% in size; note: potency is the fitted concentration of half-maximal effect); conditions: KeratinoSens HaCaT ARE cells viability, CellTiter-Fluor, 24 h; series mostly up to 92.4 µM
Procedure, shortened: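 After a 5 h attachment period, ARE-reporter keratinocytes were dosed with compounds in DMSO and then cultured 23 h at 37 C. Cell viability came from CellTiter-Fluor signal read after a further 1 h.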

[2] = Nuclear factor erythroid 2-related factor 2/antioxidant responsive element (Nrf2/ARE) small molecule agonists: luciferase reporter gene qHTS assay in human keratinocytes (AID 1919969); conditions: KeratinoSens HaCaT ARE-luciferase, luminescence, 24 h; series mostly up to 92.4 µM; note: nearly all actives have a fitted effect of over 35% in size; note: potency is the fitted concentration of half-maximal effect
[3] = target: Gonadotropin-releasing hormone receptor (Homo sapiens) (UniProt P30968); experiment: Human gonadotropin-releasing hormone receptor (GnRHR) small molecule agonists, calcium flux assay in GnRHR-HEK293 cells (AID 1920063); conditions: calcium flux fluorescence, agonist mode; series mostly up to 57.6 µM; note: nearly all actives have a fitted effect of over 35% in size
Gonadotropin-releasing hormone receptor (Homo sapiens), sequence (P30968 whole entry, looked up): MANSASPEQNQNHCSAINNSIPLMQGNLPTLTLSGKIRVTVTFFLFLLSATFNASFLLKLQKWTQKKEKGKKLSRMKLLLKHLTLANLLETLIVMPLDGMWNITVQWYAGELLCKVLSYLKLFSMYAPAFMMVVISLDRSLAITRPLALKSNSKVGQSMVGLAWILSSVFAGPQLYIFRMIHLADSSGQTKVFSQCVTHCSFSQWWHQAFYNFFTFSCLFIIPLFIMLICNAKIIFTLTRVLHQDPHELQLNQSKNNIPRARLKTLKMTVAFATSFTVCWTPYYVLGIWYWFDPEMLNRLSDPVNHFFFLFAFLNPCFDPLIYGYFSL
Procedure, shortened: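 We seeded human GnRHR-expressing HEK293 cells for 18 hours, loaded them with calcium dye for an hour at 37 C, added test compounds, and recorded fluorescence intensity kinetically for three minutes.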

[4] = target: KiSS-1 receptor (Homo sapiens) (UniProt Q969F8); experiment: Human kisspeptin (KISS1R) small molecule agonists, calcium flux assay in KISS1R-HEK293 cells (AID 1920064; active = well fitted curve in the direction sought with a large enough effect in the repeat runs; an effect the other way counts as inactive or inconclusive); conditions: KISS1R-HEK293, calcium flux fluorescence, agonist; series mostly up to 76.8 µM
KiSS-1 receptor (Homo sapiens), sequence (Q969F8 whole entry, looked up): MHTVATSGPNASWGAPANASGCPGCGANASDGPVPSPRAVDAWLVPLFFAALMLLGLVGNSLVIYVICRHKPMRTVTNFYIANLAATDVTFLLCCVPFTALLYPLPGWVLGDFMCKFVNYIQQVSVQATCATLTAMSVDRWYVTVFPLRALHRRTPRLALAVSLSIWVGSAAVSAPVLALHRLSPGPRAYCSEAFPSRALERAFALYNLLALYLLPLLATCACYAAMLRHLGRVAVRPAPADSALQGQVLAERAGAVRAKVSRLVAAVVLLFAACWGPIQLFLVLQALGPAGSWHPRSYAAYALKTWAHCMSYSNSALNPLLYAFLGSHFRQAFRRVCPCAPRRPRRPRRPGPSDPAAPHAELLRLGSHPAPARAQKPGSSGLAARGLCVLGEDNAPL
Procedure, shortened: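 Kinetic calcium assay, 1 s sampling over 3 min at Ex/Em 480/540, in HEK293 cells engineered with human KISS1R; compounds delivered in DMSO after 1 h dye loading.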

[5] = G protein-coupled receptor (GPCR) small molecule agonists, calcium flux assay: HEK293 wild type cell line counter screen (AID 1920065); conditions: HEK293 WT calcium flux, fluorescence, agonist mode; series mostly up to 57.6 µM
Procedure, shortened: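 Calcium-sensitive dye, loaded 1 h at 37 C into cells cultured 18 h, reports compound-evoked calcium release as fluorescence (Ex/Em 480/540), measured over 3 min. Agonist mode; 15-point titrations, triplicate.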

[6] = p53 small molecule agonists, cell-based qHTS assay with human liver microsomes (AID 1963577); conditions: HCT-116 p53RE-bla with human liver microsomes, ratio, 16 h; series mostly up to 66 µM;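 note: p53 response element beta-lactamase reporter cells with liver microsomes plus NADPH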
Procedure, shortened: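 16 h, 37 C exposure of p53RE-bla cells to compounds with human liver microsomes and NADPH (0.5 mg/mL final each); detection via LiveBLAzer mixture, 2 h dark at room temperature.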

[7] = p53 small molecule agonists, cell-based qHTS assay with rat liver microsomes (AID 1963578); conditions: HCT-116 p53RE-bla, beta-lactamase ratio, 16 h; series mostly up to 66 µM
Procedure, shortened: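 With rat liver microsomes and NADPH present (0.5 mg/mL final each), p53RE-bla cells are treated with compound for 16 h at 37 C. LiveBLAzer detection mixture is then applied for 2 h at room temperature in the dark.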

[8] = p53 small molecule agonists, cell-based qHTS assay with human liver microsomes: qHTS cell viability counter screen (AID 1963579); conditions: p53RE-bla HCT-116 viability, ATP luminescence, 16 h, HLM; series mostly up to 66 µM; note: nearly all actives have a fitted effect of over 45% in size; note: potency is the fitted concentration of half-maximal effect
Procedure, shortened: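 In this multiplexed counter screen, the reporter plates were subsequently treated with CellTiter-Glo so that cell viability, reflected by luminescence, could be recorded for p53RE-bla cells dosed 16 h with compounds under microsomal activation (HLM and NADPH).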

[9] = p53 small molecule agonists, cell-based qHTS assay with rat liver microsomes: qHTS cell viability counter screen (AID 1963580); conditions: p53RE-bla HCT-116 + rat microsomes, ATP viability, 16 h; series mostly up to 66 µM; note: nearly all actives have a fitted effect of over 45% in size; note: potency is the fitted concentration of half-maximal effect
Procedure, shortened: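 Viability is assessed in parallel with the p53 reporter read: HCT-116 p53RE-bla cells receive compounds plus rat microsomes and NADPH (0.5 mg/mL final apiece), incubate 16 h at 37 C, and then CellTiter-Glo luminescence is recorded.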

[10] = p53 small molecule agonists, cell-based qHTS assay: qHTS cell viability counter screen (AID 1963581); conditions: p53RE-bla HCT-116 viability, ATP luminescence, 16 h; series mostly up to 66 µM; note: nearly all actives have a fitted effect of over 45% in size; note: potency is the fitted concentration of half-maximal effect
Procedure, shortened: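 Following 5 h attachment, HCT-116 p53RE-bla cells took up compound for 16 h at 37 C; the reporter was read with B/G FRET substrate (2 h RT), and viability then via CellTiter-Glo ATP luminescence.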

[11] = target: 5-hydroxytryptamine receptor 2A (Homo sapiens) (UniProt P28223); experiment: 5-hydroxytryptamine receptor 2A (HTR2A) small molecule antagonists, cell-based qHTS assay (AID 1963586); conditions: HTR2A-CHO cells, DOI-induced calcium flux, fluorescence; series mostly up to 61.5 µM; note: nearly all actives have a fitted effect of over 45% in size; note: potency is the fitted concentration of half-maximal effect
5-hydroxytryptamine receptor 2A (Homo sapiens), sequence (P28223 whole entry, looked up): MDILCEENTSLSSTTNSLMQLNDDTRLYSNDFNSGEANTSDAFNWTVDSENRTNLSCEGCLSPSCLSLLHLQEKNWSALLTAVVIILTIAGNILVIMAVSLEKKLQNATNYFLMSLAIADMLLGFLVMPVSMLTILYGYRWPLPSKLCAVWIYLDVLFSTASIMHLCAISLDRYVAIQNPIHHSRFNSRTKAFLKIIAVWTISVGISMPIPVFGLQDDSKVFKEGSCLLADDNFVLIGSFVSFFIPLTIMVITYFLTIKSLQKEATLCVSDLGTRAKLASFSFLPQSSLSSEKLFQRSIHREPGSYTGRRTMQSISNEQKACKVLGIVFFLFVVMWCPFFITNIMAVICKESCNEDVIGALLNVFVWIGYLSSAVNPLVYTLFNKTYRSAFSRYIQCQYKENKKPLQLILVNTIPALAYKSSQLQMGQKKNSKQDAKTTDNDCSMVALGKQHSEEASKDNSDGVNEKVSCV
Procedure, shortened: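 Antagonist-mode intracellular calcium assay: DOI (4 nM) added after 5 min compound pre-incubation at room temperature to dye-loaded HTR2A-CHO cells. Fluorescence followed for 3 min, sampled every second.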

[12] = target: 5-hydroxytryptamine receptor 2A (Homo sapiens) (UniProt P28223); experiment: 5-hydroxytryptamine receptor 2A (HTR2A) small molecule agonists, cell-based qHTS assay (AID 1963587); conditions: HTR2A-CHO cells, calcium flux fluorescence, agonist mode; series mostly up to 76.8 µM; note: nearly all actives have a fitted effect of over 30% in size; note: potency is the fitted concentration of half-maximal effect
Procedure, shortened: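 CHO cells stably expressing human HTR2A, plated 18 h, loaded with calcium dye 1 h at 37 C. Agonist mode: compounds added and intracellular calcium fluorescence recorded kinetically for 2 min at 1 sec intervals.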

[13] = target: Muscarinic acetylcholine receptor M1 (Homo sapiens) (UniProt P11229); experiment: Cholinergic receptor muscarinic 1 (CHRM1) small molecule antagonists, cell-based qHTS assay (AID 1963588); conditions: CHRM1-CHO antagonist mode, calcium flux fluorescence; series mostly up to 61.5 µM; note: nearly all actives have a fitted effect of over 40% in size; note: potency is the fitted concentration of half-maximal effect
Muscarinic acetylcholine receptor M1 (Homo sapiens), sequence (P11229 whole entry, looked up): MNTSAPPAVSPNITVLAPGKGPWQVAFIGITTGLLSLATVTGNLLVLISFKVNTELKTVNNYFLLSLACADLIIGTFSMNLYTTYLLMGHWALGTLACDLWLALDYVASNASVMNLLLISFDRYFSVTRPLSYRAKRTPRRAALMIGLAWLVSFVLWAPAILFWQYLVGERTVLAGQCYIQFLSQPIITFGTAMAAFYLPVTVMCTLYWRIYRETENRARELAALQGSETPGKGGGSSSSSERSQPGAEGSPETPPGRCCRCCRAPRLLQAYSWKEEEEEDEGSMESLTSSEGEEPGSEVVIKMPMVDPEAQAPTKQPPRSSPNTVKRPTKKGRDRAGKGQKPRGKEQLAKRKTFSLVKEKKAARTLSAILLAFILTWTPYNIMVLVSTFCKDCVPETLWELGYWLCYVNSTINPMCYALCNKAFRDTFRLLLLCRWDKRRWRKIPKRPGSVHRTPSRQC
Procedure, shortened: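 CHRM1-CHO calcium-flux assay, antagonist mode. Cells were seeded 18 h, dye-loaded 1 h at 37 C and given compound for 5 min at RT, then acetylcholine was added at 50nM. FDSS fluorescence was read 3 min; 15 concentrations, three runs.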

[14] = target: Muscarinic acetylcholine receptor M1 (Homo sapiens) (UniProt P11229); experiment: Cholinergic receptor muscarinic 1 (CHRM1) small molecule agonists, cell-based qHTS assay (AID 1963589); conditions: CHRM1-CHO cells, agonist mode, calcium flux fluorescence; series mostly up to 76.8 µM; note: nearly all actives have a fitted effect of over 35% in size
Procedure, shortened: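 Measures agonist-induced intracellular calcium rise. Stable human CHRM1 CHO line, 1 h dye load at 37 C, compounds from DMSO, kinetic fluorescence read.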

[15] = cAMP Responsive Elements (CRE) small molecule agonists, cell-based qHTS assay (AID 1963590); conditions: CRE-bla HEK293T, beta-lactamase FRET ratio, 3 h; series mostly up to 92.4 µM
Procedure, shortened: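 A CRE-responsive beta-lactamase reporter in HEK 293T cells was used. Treatment ran 3 h at 37 C; detection used LiveBLAzer B/G FRET substrate for 2 h at room temperature.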

[16] = cAMP Responsive Elements (CRE) small molecule antagonists, cell-based qHTS assay (AID 1963591; active = well fitted inhibition curve with a large enough effect in the signal ratio in the repeat runs, not every such curve was filed as active; the % refers to the signal ratio); conditions: CRE-bla HEK293T, beta-lactamase FRET ratio; series mostly up to 92.4 µM
Procedure, shortened: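 HEK293T cells carrying a CRE-driven beta-lactamase reporter receive compound and NKH477 (0.25 uM final) for 3 h. Fluorescence from LiveBLAzer B/G FRET substrate is read after 2 h at room temperature.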

[17] = target: D(2) dopamine receptor (Homo sapiens) (UniProt P14416); experiment: Dopamine D2 receptor (DRD2) small molecule agonists, cell-based qHTS assay (AID 1963594); conditions: HEK293-DRD2 cAMP HTRF, agonist mode, 30 min; series mostly up to 92.4 µM; note: nearly all actives have a fitted effect of over 35% in size; note: potency is the fitted concentration of half-maximal effect
D(2) dopamine receptor (Homo sapiens), sequence (P14416 whole entry, looked up): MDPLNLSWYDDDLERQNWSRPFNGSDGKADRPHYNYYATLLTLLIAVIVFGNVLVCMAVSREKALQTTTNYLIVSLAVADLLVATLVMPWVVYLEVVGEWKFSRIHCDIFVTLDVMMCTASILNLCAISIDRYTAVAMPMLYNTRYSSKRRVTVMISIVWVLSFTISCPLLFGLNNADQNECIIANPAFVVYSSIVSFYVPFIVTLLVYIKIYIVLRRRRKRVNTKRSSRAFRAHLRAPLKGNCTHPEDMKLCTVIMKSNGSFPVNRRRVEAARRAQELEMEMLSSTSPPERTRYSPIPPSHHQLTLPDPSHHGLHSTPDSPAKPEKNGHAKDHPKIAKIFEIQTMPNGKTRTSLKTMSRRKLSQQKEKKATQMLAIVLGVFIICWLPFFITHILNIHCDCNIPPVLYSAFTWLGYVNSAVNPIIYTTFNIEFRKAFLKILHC
Procedure, shortened: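 HEK293 cells stably expressing human DRD2, pre-treated with PDE inhibitor Ro20-1724 (0.1 mM final) and compound 10 min at room temperature, then stimulated with NKH477 (200nM […]) for 30 min. cAMP read by HTRF (665/620 nm).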

[18] = target: D(2) dopamine receptor (Homo sapiens) (UniProt P14416); experiment: Dopamine D2 receptor (DRD2) small molecule antagonists, cell-based qHTS assay (AID 1963595; active = well fitted inhibition curve with a large enough effect in the signal ratio in the repeat runs, with a control signal flat; the % refers to the signal ratio); conditions: HEK293-DRD2 cAMP HTRF antagonist mode; series mostly up to 92.4 µM
Procedure, shortened: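 Cells were plated and grown for 24 h at 37 °C. Ro20-1724 (0.1 mM final) went in first, then compound for 10 min. NKH477 (200 nM) with quinpirole (12 nM) followed for 30 min at RT, then HTRF detection reagents for 1 h.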

[19] = target: Beta-2 adrenergic receptor (Homo sapiens) (UniProt P07550); experiment: Adrenergic beta2 receptor (ADRB2) small molecule antagonists, cell-based qHTS assay (AID 1963592); conditions: CHO-ADRB2 cells, isoproterenol-stimulated cAMP HTRF ratio, 0.5 h; series mostly up to 92.4 µM; note: nearly all actives have a fitted effect of over 50% in size
Beta-2 adrenergic receptor (Homo sapiens), sequence (P07550 whole entry, looked up): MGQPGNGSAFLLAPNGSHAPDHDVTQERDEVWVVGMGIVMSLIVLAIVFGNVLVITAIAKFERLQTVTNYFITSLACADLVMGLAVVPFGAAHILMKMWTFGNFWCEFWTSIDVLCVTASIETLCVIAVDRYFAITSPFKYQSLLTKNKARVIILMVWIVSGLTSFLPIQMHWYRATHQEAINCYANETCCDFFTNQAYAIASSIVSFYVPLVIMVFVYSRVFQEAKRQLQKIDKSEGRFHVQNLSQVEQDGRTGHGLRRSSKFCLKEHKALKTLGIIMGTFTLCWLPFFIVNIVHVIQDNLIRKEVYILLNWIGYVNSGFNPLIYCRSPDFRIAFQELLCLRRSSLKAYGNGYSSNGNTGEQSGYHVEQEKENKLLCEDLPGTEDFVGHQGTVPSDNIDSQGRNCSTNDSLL
Procedure, shortened: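 Cells (CHO, stable ADRB2 overexpression) incubated 18-20hr at 37C; compounds added from DMSO; agonist mix (1nM isoproterenol, 100uM IBMX, 25uM Ro-20-1724) added; 0.5hr RT; d2-cAMP and anti-cAMP-cryptate added; 1hr RT; 665/615 nm read.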

[20] = p53 small molecule agonists, cell-based qHTS assay (AID 1963582; active = well fitted activation curve with a large enough effect in the signal ratio in the repeat runs, not every such curve was filed as active; the % refers to the signal ratio); conditions: HCT-116 p53RE-bla reporter, beta-lactamase FRET ratio, 16 h; series mostly up to 66 µM
Procedure, shortened: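 In this cell-based concentration-response screen, a p53 response element drives beta-lactamase; cells received DMSO-borne compounds after 5 h culture and were incubated a further 16 h before FRET substrate development.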

Row | Structure (SMILES) | Potency [1] | Potency [2] | Potency [3] | Potency [4] | Potency [5] | Potency [6] | Potency [7] | Potency [8] | Potency [9] | Potency [10] | Potency [11] | Potency [12] | Potency [13] | Potency [14] | Potency [15] | Potency [16] | Potency [17] | Potency [18] | Potency [19] | Potency [20]
1 | Nc1ccc(-c2ccccc2)cc1 | inactive | 13.7 µM (active) | inactive | inactive | inactive | inactive | inactive | inactive | inactive | inactive | inactive | inactive | inactive | inactive | inactive | inactive | inactive | inactive | – | –
2 | CCCN(CCC)N=O | inactive | inactive | inactive | inactive | inactive | inactive | inactive | inactive | inactive | inactive | inactive | inactive | inactive | inactive | – | inactive | – | – | inactive | –
3 | CCCCCCCCn1sccc1=O | 1.22 µM (active) and 1.43 µM (active) | 612 nM (active) and 641 nM (active) | inactive | inactive | inactive | inactive | inactive | 40.9 µM (active) and inactive | 4.09 µM (active) and 1.35 µM (active) | 40.9 µM (active) and 38.1 µM (active) | inactive and 1.11 µM (active) | inactive and 25.7 µM (active) | inactive | inactive | – | – | 42.8 µM (active) | inactive | inactive | –
4 | CC(C#N)CCC#N (stereo unspecified) | inactive | inactive | inactive | inactive | inactive | inactive | inactive | inactive | inactive | – | inactive | inactive | inactive | inactive | inactive | inactive | inactive | inactive | inactive | inactive
5 | O=C1CCCO1 | inactive | inactive | inactive | inactive | inactive | inactive | inactive | inactive | inactive | inactive | inactive | inactive | 14.6 µM (active) and inactive | inactive | inactive | inactive | inactive | inactive | inactive | –
6 | OCCSSCCO | inactive | inactive | inactive | inactive | inactive | inactive | inactive | inactive | inactive | inactive | inactive | inactive | inactive | inactive | inactive | inactive | inactive | inactive | inactive | –
7 | CCCCOC(=O)c1ccccc1C(=O)OCCCC | inactive | inactive | inactive | inactive | inactive | inactive | inactive | inactive | inactive | inactive | inactive | inactive | inactive | – | inactive | inactive | inactive | inactive | inactive | –
8 | CCOP(=O)(CN(CCO)CCO)OCC | inactive | inactive | inactive | inactive | inactive | inactive | inactive | inactive | inactive | inactive | inactive | inactive | inactive | inactive | inactive | – | inactive | inactive | inactive | –
9 | CC(=O)[C@H]1CC[C@H]2[C@@H]3CC[C@H]4C[C@](C)(O)CC[C@]4(C)[C@H]3CC[C@]12C | inactive | inactive | inactive | inactive | inactive | inactive | inactive | inactive | inactive | inactive | inactive | inactive | inactive | inactive | inactive | inactive | inactive | inactive | inactive | –
10 | C[C@]12CC[C@H]3[C@@H](CCC4=CC(=O)CC[C@@H]43)[C@@H]1CC[C@@H]2O | inactive | inactive | inactive | inactive | inactive | inactive | inactive | inactive | inactive | inactive | – | – | – | – | – | inactive | inactive | inactive | inactive | –
11 | CCOC(=O)C(C)OC(=O)c1cc(Oc2ccc(C(F)(F)F)cc2Cl)ccc1[N+](=O)[O-] (stereo unspecified) | inactive | inactive | inactive | inactive | inactive | inactive | inactive | inactive | inactive | inactive | inactive | inactive | inactive | inactive | inactive | inactive | inactive | inactive | inactive | –
12 | COCC(=O)N(c1c(C)cccc1C)[C@H](C)C(=O)OC | inactive | inactive | inactive | inactive | inactive | inactive | inactive | inactive | inactive | inactive | inactive | inactive | inactive | inactive | inactive | inactive | inactive | inactive | inactive | –
13 | O=[N+]([O-])c1ccc(Cl)c([N+](=O)[O-])c1 | 24.7 µM (active) and 43.3 µM (active) | 15.6 µM (active) | inactive | inactive | inactive | inactive | inactive | 36.9 µM (active) and 40.8 µM (active) | 40.8 µM (active) | 26.1 µM (active) | inactive | inactive | inactive | inactive | – | – | inactive | inactive | – | –
